# According to ChEMBL document CHEMBL4888484, “Replenishing the malaria drug discovery pipeline: Screening and hit evaluation of the MMV Hit Generation Library 1 (HGL1) against asexual blood stage Plasmodium falciparum ,using a nano luciferase reporter read-out” (2022):
# The campaign covered roughly 4,800 compounds. About 410 (8.5%) showed an effect of 50% or more. The list comes from a sample in which strong results are over-represented; it also holds similar structures and randomly drawn compounds.
# System: Plasmodium falciparum
# Assay: Confirmatory screen in NF54 pLDH assay, in single point, at 2uM, 72h
# Format: functional, Erythrocyte
# Details: timepoint 72 hour
row,Structure (SMILES),% Inhibition
1,CNc1nc(N2C[C@H](C)[C@@](O)(C3CC3)C2)nc2c1CCC2,1%
2,Cc1ccc(-c2cc(O)cc(CC[C@H]3CCCCN3)c2)c(C)n1,66%
3,O=c1c2cc(F)c(F)cc2ncn1C[C@@H](O)CC1CCCC1,9%
4,COc1ccccc1CC(=O)NC[C@H](C)O,14%
5,C#CCn1ccc(O)c(Cc2ccccc2)c1=O,14%
6,Cc1ccc(-c2ccc(=O)n(CCC(=O)N3CCN(C4CCCCC4)CC3)n2)cc1,0%
7,CC(C)(c1ccc(F)cc1)C1(NC(=O)CCc2nccs2)CC1,-12%
8,c1ccc(-c2cn(-c3ccccc3)c3ncnc(N4CCCC4)c23)cc1,13%
9,O=C(Cc1c[nH]c2ccccc12)N1CCc2ccccc2C1,-17%
10,CCn1nc(-n2cnnc2)c(NS(=O)(=O)c2ccc(Br)cc2C)c1C,12%
11,Cc1cc(=O)n(CC(=O)Nc2ccc(Cl)c(C(F)(F)F)c2)c(-c2ccc(F)cc2)n1,0%
12,COc1cccc(-c2nc(C)c(C(=O)Nc3nc(C(C)C)n[nH]3)s2)c1,10%
13,Nc1ncncc1C(=O)NCCc1c[nH]c2ccc(F)cc12,6%
14,CC(C1Cc2ccccc2O1)N(C)C(=O)c1n[nH]c2c1CCC2 (stereo not given),-6%
15,O=C(CCc1ccccc1)Nc1ccc(-n2nn[nH]c2=O)cc1,15%
16,CC(C)c1nc(C(=O)Nc2ccccc2CN2CCNC2=O)cs1,5%
17,CCOc1ccc(-n2c(CN3CCN(C(=O)c4ccco4)CC3)nc3ccccc3c2=O)cc1,14%
18,COc1ccc2ncc(=O)n(CCOc3ccccc3)c2c1,9%
19,CC1(C)OCc2cc(CNc3ccc4oc(=O)[nH]c4c3)ccc2O1,100%
20,Cc1c(S(=O)(=O)NCCn2nc(C(F)(F)F)cc2C)cnn1C,8%
21,CO/N=C(\Nc1cc(C)ccc1C)c1nonc1N,16%
22,c1ccc(N2CCN(CCN[C@H]3CCc4cc5c(cc43)CCC5)CC2)cc1,9%
23,COc1ccc(-c2c(-c3cccc(OC)c3)[nH]c3c2c(=O)[nH]c(=O)n3C)cc1,97%
24,NS(=O)(=O)c1ccc(CCNc2nc(-c3ccccc3)nc3ccccc23)cc1,5%
25,COc1ccccc1Cc1nnc2n1CCCC2,8%

row,Structure (SMILES),% Inhibition
1,CN(C)CCCNc1nc(N2CCCC2)c2c(c1C#N)CCN(C)C2,14%
2,CCCOc1ccc(CNC(=O)CCn2ccn3nc(-c4ccc(C)c(C)c4)cc3c2=O)cc1,5%
3,c1ccc(CCc2nnc3n2CCOC3)cc1,3%
4,Cc1cc(C(=O)N[C@@H](C)C(=O)N2CCCCC2)c2nc3n(c2n1)CCCCC3,8%
5,COc1cc(NC(=O)Cn2c(=O)n(C)c(=O)c3c2c(-c2ccccc2)cn3C)cc(OC)c1OC,-8%
6,Cc1cc(N2C[C@H]3CC[C@@H](C2)[C@H]3N(C)C)nc(Nc2cccc(O)c2)n1,86%
7,Cc1nn(C)cc1-c1n[nH]cc1Br,7%
8,O=C(Nc1cccc(C(F)(F)F)c1)C(Oc1ccccc1)Oc1ccccc1,-19%
9,Cn1c(Cc2n[n+]3c(-c4ccccc4)cc(-c4ccccc4)nc3n2C)n[n+]2c(-c3ccccc3)cc(-c3ccccc3)nc12,95%
10,Cn1c(=O)c2c(-c3ccc(Cl)cc3)n(-c3cccc4cccc(N)c34)cc2n(C)c1=O,91%
11,COc1cccc(-c2cc3c(N4CCC(C(=O)NC[C@H]5CCCO5)CC4)nccn3n2)c1,5%
12,Cc1c([C@@H](NCc2ncccc2O)C(C)C)oc2ccccc12,94%
13,Cc1nn(-c2ncccn2)c2c1[C@@H](c1ccccc1)CC(=O)N2,-15%
14,C[C@@H](C(=O)Nc1cccc2ccccc12)N1CCCCC1,7%
15,O=C(NCCC1=CCOCC1)c1cnc2ccccn12,-2%
16,O=C(NC1CCCCC1)c1nn(-c2ccccc2)c(=O)c2ccccc12,-12%
17,CCC[C@H](C)c1nc(N2CCN(C(=O)Cc3ccc(OC)cc3)CC2)c2cnn(-c3ccccc3)c2n1,9%
18,O=C(Nc1ncc(Cc2ccc(Cl)c(C(F)(F)F)c2)s1)c1ccc2nnsc2c1,10%
19,CC(=O)N1CCN(c2nc3c(s2)C[C@@H](C(=O)NCc2ccccc2F)CC3)CC1,-22%
20,Cc1cc(NCCc2nccn2C)ncn1,-4%
21,C[C@@H](NC(=O)Nc1ccc(Cl)c(Cl)c1)C(=O)O,10%
22,Cc1c(C)c2ccc(NC(=O)c3cc4ccccc4o3)cc2[nH]c1=O,78%
23,O=C(Cc1ccc(N(Cc2cccc(F)c2)C(=O)C2CCCC2)cc1)NCCN1CCCCC1,43%
24,O=S(=O)(N[C@H]1CCc2nnc(-c3ccc(F)cc3)n2C1)c1cccnc1,13%
25,CCC(=O)O[C@@]1(c2ccc(C3CC3)cc2)CCCN(Cc2ccccc2)C1,-1%

row,Structure (SMILES),% Inhibition
1,CCCC1CCC(c2ccc(-c3noc(-c4ccc(O)c(F)c4)n3)cc2)CC1 (stereo not given),4%
2,O=C(N[C@H]1CCOC1=O)OCc1ccccc1,-4%
3,CCC(C(=O)Nc1cc(C)on1)(C(F)(F)F)C(F)(F)F,9%
4,C[C@H]1CCCN(S(=O)(=O)NCC(=O)Nc2ccccn2)C1,-14%
5,CC1CC(Nc2ncnc3cc(Br)ccc23)CCN1C (stereo not given),95%
6,C[C@](O)(CCc1ccccc1)C(=O)NCCc1ncc[nH]1,6%
7,Cc1cc(NCc2noc(-c3ccsc3)n2)ccc1C(N)=O,5%
8,COc1ccc2nc(N3CN(Cc4ccccc4)CN(c4nc5ccc(OC)cc5s4)C3)sc2c1,1%
9,CC(C)c1c2cc3c(cc2nn1-c1ccccc1)OCCO3,-11%
10,CN1CCN([C@H]2CCN(c3ccnc4ccc(Cl)cc34)C[C@H]2CCCO)CC1,60%
11,COc1ccc(N2CCN(Cc3cc(-c4ccc(Cl)cc4)no3)CC2)cc1,-19%
12,Cn1c(=O)c2c(nc3nc(N4CCOCC4)n(CC(=O)c4ccc(Cl)cc4)n32)n(C)c1=O,0%
13,CCc1ccc(-c2cc3c(=O)n(CC(=O)N4CC(C)CC(C)C4)ncn3n2)cc1 (stereo not given),11%
14,c1cn2cnnc2c(N(CC2CC2)CC2CC2)n1,-5%
15,COC[C@H](NCCc1cc(F)cc2c1OCOC2)C1CC1,82%
16,O=C(CNc1cc(F)c(F)cc1F)NC(=O)NCC(F)(F)F,-5%
17,CCN1C(=O)CN(C(=O)c2cccc(C)c2)CC12CCOCC2,9%
18,O=C(NC1CCN(Cc2ccco2)CC1)c1ccco1,-2%
19,O=C(Nc1ccc(N2CCn3c(nc4ccccc43)C2)cc1)c1ccc(F)cc1,14%
20,COc1ccc2c(O)cc(-c3ccccc3)nc2c1,1%
21,O=c1[nH]c(=O)n(Cc2nc(-c3ccco3)no2)cc1Cl,3%
22,Cc1noc(Cn2c(=O)c3ccccc3n(CC(=O)Nc3cccc(Cl)c3C)c2=O)n1,2%
23,Clc1ccc2c(c1)CC[C@@H]2NCc1nnc2n1CCC2,3%
24,Cn1cc(-c2csc(NC(=O)c3ccc4[nH]cnc4c3)n2)cn1,7%
25,CCOC(=O)COc1cc(N)c(F)cc1Cl,-9%

row,Structure (SMILES),% Inhibition
1,Cc1c(NC(=O)c2n[nH]cc2Br)c(=O)n(-c2ccccc2)n1C,7%
2,CCn1nccc1CN(C)C(=O)c1cc(S(=O)(=O)N(C)C)c(Cl)cc1Cl,-10%
3,Cc1ccccc1C(=O)NCc1nn(C2CCCC2)c2c1COCC2,6%
4,CCC1C(C(=O)NCCN(C)CCOC)CCN1C(=O)OC(C)(C)C (stereo not given),1%
5,NC1(c2noc([C@@H]3CCCO3)n2)CCCCCC1,13%
6,CCOc1ccc(-[n+]2cc(-c3ccccc3)n3c2CCC3)cc1,70%
7,CCCN1C(=O)c2ccccc2N2C(=O)CC[C@@]12C(=O)Nc1ccccc1,97%
8,CC(Oc1ccc2c(c1)C(c1ccccc1)N(Cc1ccccc1F)CC2)C(=O)NC1CC1 (stereo not given),50%
9,COC(=O)c1ccc(Nc2nc(C)c3nc(C)n(-c4ccc(C(=O)OC)cc4)c3n2)cc1,3%
10,CCn1c(=O)c(N2CCC[C@H](C(=O)NCc3ccccc3OC)C2)nc2cccnc21,-3%
11,c1ccc(-c2noc(-c3ccc(NC4CCCCC4)nn3)n2)cc1,60%
12,CC1CC(C)CN(C(=O)c2cc(NC(=O)c3ccccc3)n(C)n2)C1 (stereo not given),-14%
13,Clc1ccc(Cl)c(-c2ccc(CNn3cnnc3)o2)c1,11%
14,CCC1(CC)CCC(NC(=O)[C@@H]2CCCCC(=O)N2)CC1,-14%
15,Cc1nn(C)c(Cl)c1CNC[C@@H](c1ccsc1)N(C)C,9%
16,O=C(NC1CCN(Cc2ccccc2)CC1)c1cn[nH]c1-c1ccccc1,6%
17,O=c1[nH]nc2c(N3CC[C@H](NCc4ccc(F)cc4)C3)nccn12,11%
18,COCCNc1nc(-c2ccccc2OC)c2c(N)n(-c3ccc(F)cc3)nc2n1,-5%
19,CC(=O)N1c2c(C)cccc2[C@@H](C)CC1(C)C,16%
20,O=C(c1[nH]nc(C2CC2)c1Br)N1CCC12CCC2,-3%
21,COc1cc(C(=O)Nc2scnc2C)cc(OC)c1OC,7%
22,COc1cccc(N2C(=O)N[C@H](C)C2=O)c1,15%
23,Cc1cccc([C@@H](NC(=O)Nc2ncco2)C(F)(F)F)c1,-15%
24,Cc1ncccc1C(=O)NCCc1csc(-c2ccccc2)n1,-19%
25,Cc1noc(C)c1CN1CCCN(C(=O)c2n[nH]c3ccccc23)CC1,7%
